Bioassay records: PubChem, The Scripps Research Institute Molecular Screening Center
Sampled rows, rich in hits. Any-hit rate of the full collection: about 2.9%.
ADAM17 inh = inhibits human ADAM17; P78536; inhibition, % at 6.95 µM; recombinant ADAM17, EDANS/DABCYL FRET peptide cleavage; 370,000 tested, 0.83% active; AID 720648;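 active = inhibition above the mean of compounds lying between control limits plus 3 SD, set per campaign, cut at about 8.5% in these data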;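 also: 0% = DMSO-only wells as the low control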
PLC-gamma1 inh = inhibitors of human phospholipase C gamma1; purified PLC-gamma1, fluorogenic substrate, fluorescence; inhibition, % at 12.2 µM; AID 720700; P19174; 370,000 tested, 0.84% active; in the data active = inhibition above about 9.5%
PLC-beta3 inh = inhibitors of human phospholipase C beta3. 370,000 tested, 0.18% active. Q01970. inhibition, % at 12.2 µM. AID 720704. Purified PLC-beta3, fluorogenic substrate, fluorescence; in the data active = inhibition above about 11%;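 also: 0% = median of compound wells on plate and 100% = full blocker control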
ADAM10 inh = ADAM10 inhibition, QFRET primary screen; 370,000 tested, 0.62% active; inhibition, % at 7 µM; recombinant ADAM10, EDANS/DABCYL FRET peptide cleavage, 3 h;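 active = inhibition above a per-campaign cutoff equal to the mean of compounds falling between control-based bounds plus 3 SD, cut at about 20% in these data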;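 also: 0% = DMSO wells while the 100% control is not disclosed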
KLK7 zymogen act = activates the human kallikrein-7 zymogen; P49862; 370,000 tested, 0.9% active; purified proKLK7, EDANS-DABCYL substrate fluorescence; 100% is mature enzyme control, 0% vehicle; activation, % at 7 µM;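 active = activation above the mean of all tested compounds plus 3 SD, computed per campaign excluding outliers beyond control limits, cut at about 13% in these data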
ADAM10 ctr = ADAM10 inhibition, counter-screen for ADAM17 exosite hits; 2,900 tested, 47% active; shares compounds with ADAM17 inh; inhibition, % at 6.95 µM; recombinant ADAM10, EDANS/DABCYL FRET peptide cleavage, 3 h;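 active = mean inhibition over the triplicate runs exceeds the activity threshold set in the earlier primary screen, cut at about 20% in these data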;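 also: 0% = DMSO wells and 100% = marimastat wells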
ADAM17 confirm = confirmation of inhibitors of human ADAM17. shares compounds with ADAM17 inh. recombinant ADAM17, EDANS/DABCYL QFRET peptide cleavage. inhibition, % at 6.95 µM. 2,900 tested, 65% active;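 active = mean inhibition across replicates above the hit cutoff set in the primary screen, cut at about 8.5% in these data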;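 also: 0% = DMSO wells and 100% = marimastat wells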
Starred values were filed as active, the others as inactive; · = no result shown.

SMILES | ADAM17 inh | PLC-gamma1 inh | PLC-beta3 inh | ADAM10 inh | KLK7 zymogen act | ADAM10 ctr | ADAM17 confirm
O=S(=O)(c1ccc(Cl)cc1)N1CCCC1c1nc(-c2ccc(Cl)cc2)no1 (stereo not given) | 9.8* | 4.2 | 0.6 | 15.1 | 0.8 | 2.0 | 2.9
Cc1cc(C)nc(NC(=O)C(c2ccccc2)c2ccccc2)n1 | 8.7* | 4.4 | 3.0 | -4.2 | 0.3 | -6.3 | 2.5
O=C(NC1CC1)c1c(O)c2ccccc2[nH]c1=O | -2.6 | 3.3 | -4.5 | -7.5 | 0.1 | · | ·
c1ccc2c(c1)N=C(N1CCN(Cc3ccc4c(c3)OCO4)CC1)c1ccccc1S2 | -0.4 | 1.1 | 1.6 | -3.1 | -0.2 | · | ·
COc1ccc(C2Oc3ccccc3C3=C2C(c2cccs2)n2ncnc2N3)cc1 (stereo not given) | 9.6* | -80.4 | -119.9 | 9.6 | 0.4 | -6.6 | 9.3*
Cc1cc2c(s1)c1cnn(Cc3c(Cl)ccc(C)c3F)c(=O)c1n2C | -3.5 | 0.1 | -2.8 | -1.6 | · | · | ·
CCCCCC(=O)N1C[C@@H](n2cc(-c3ccc(F)cc3)nn2)[C@H](O)C[C@@H]1c1ccc(C)cc1 | 10.3* | 0.2 | 2.8 | 16.5 | 0.3 | 16.8 | 9.9*
C[C@@H]1CN([C@H](C)CO)C(=O)c2cc(NS(=O)(=O)c3ccc(F)cc3)ccc2O[C@@H]1CN(C)Cc1ccc(Cl)c(Cl)c1 | 9.6* | 2.7 | 4.2 | 14.2 | -0.3 | 39.5* | 19.1*
C[C@H]1COc2cccc(N3CCCC3)c2S(=O)(=O)N1C | -4.4 | -1.8 | -3.5 | -2.3 | 0.0 | · | ·
C[C@@H]1CCN(C2CC2)S(=O)(=O)c2ccc(N3CCC[C@H]3CO)cc2O1 | -42.1 | -6.9 | -4.8 | -10.0 | -0.2 | · | ·
CC(=O)Nc1ccc(NC(=O)CCCc2c[nH]c3ccccc23)cc1 | -2.1 | -1.1 | 3.4 | -3.5 | 0.0 | · | ·
O=C1C=C(OCCF)CC(c2ccc(Br)cc2)O1 (stereo not given) | -1.1 | 2.0 | 3.0 | 0.5 | -0.2 | · | ·
CCOC(=O)C1=CN(Cc2cccc(F)c2)S(=O)(=O)NC1c1ccc2ccccc2c1 (stereo not given) | 9.8* | 2.1 | 1.6 | 19.7 | 0.2 | 14.7 | 11.3*
COc1ccc(Cl)cc1NS(=O)(=O)c1cccc(C(=O)NCC2(N(C)C)CCCCC2)c1 | -2.5 | 1.6 | -7.8 | -4.0 | -0.5 | · | ·
O=C(CC1SC(=O)N(c2ccccc2)C1=O)Nc1ccccc1 (stereo not given) | 9.3* | 5.7 | -0.3 | 11.8 | -0.3 | 1.0 | 16.0*
COc1ccccc1OC(C)C(=O)N1CCN(Cc2ccc3c(c2)OCO3)CC1 (stereo not given) | -1.8 | 0.7 | -8.3 | -3.7 | 0.2 | · | ·
CC[C@H](CCCCCC#N)CCC(=O)N(c1ccccc1)c1ccccc1 | 4.2 | -1.3 | 1.6 | 4.7 | -0.5 | · | ·
COc1ccc(CC(=O)Nc2ccc3c(c2)OC2(CCCC2)O3)c(OC)c1 | 10.6* | -1.8 | -4.5 | -3.2 | 1.1 | 9.5 | 7.7
COc1ccc(NC(=O)COC(=O)c2ccc(S(=O)(=O)N3CC(C)CC(C)C3)cc2)cc1OC (stereo not given) | -0.8 | 3.5 | -1.1 | -19.1 | 0.6 | · | ·
CCN(CC)S(=O)(=O)c1ccc(OC)c(NC(=O)c2ccc(OC)c([N+](=O)[O-])c2)c1 | 13.3* | 7.4 | 7.2 | 12.6 | 0.1 | 0.1 | 0.9
CC1CC(C)CN(CCCNC(=O)CN2C(=O)CSc3ccc(S(=O)(=O)N4CCCCC4)cc32)C1 (stereo not given) | 10.4* | 8.3 | -6.8 | -1.1 | 0.1 | 12.4 | 9.8*
CCC[C@H]1[C@@H](OC(=O)NCc2cccc(C(F)(F)F)c2)CC[C@@]23CCCN2C(=O)CCC[C@@H]13 | 6.5 | 1.0 | 5.9 | 12.5 | · | · | ·
CC1Cc2ccccc2N1C(=O)c1cc2c(=O)n3ccccc3nc2n1C (stereo not given) | -8.9 | -31.2 | -34.0 | -30.6 | 1.9 | · | ·
O=C(CCCc1c[nH]c2ccccc12)Nc1ccc2ccccc2c1 | 10.0* | 0.3 | 2.2 | 7.7 | -0.1 | 1.5 | 4.3
O=[N+]([O-])c1cccc(C2=Nn3c(nnc3-c3ccccc3)SC2)c1 | -0.3 | 0.7 | 0.9 | -3.5 | 0.1 | · | ·
SMILES | ADAM17 inh | PLC-gamma1 inh | PLC-beta3 inh | ADAM10 inh | KLK7 zymogen act | ADAM10 ctr | ADAM17 confirm
Cc1c(C=O)c2ccccn2c1C(=O)c1ccc(F)cc1 | 10.1* | -15.3 | -36.5 | 12.1 | 0.3 | -4.2 | 2.6
O=C(Nc1ccccc1C(=O)NCC1CCCO1)c1ccccc1 (stereo not given) | 2.0 | 3.3 | 2.4 | 4.2 | 0.6 | · | ·
CCOc1ccc(-n2c(SCC(=O)Nc3ccc(S(=O)(=O)Nc4nccs4)cc3)nnc2-c2ccncc2)cc1 | 1.5 | 0.2 | -4.1 | 1.8 | 0.0 | · | ·
Cc1ccccc1C(=O)c1c[nH]c(C(=O)NCC2CCCO2)c1 (stereo not given) | 9.2* | 2.5 | 9.2 | 9.2 | 0.6 | -9.8 | 0.5
CC(C)n1cc(NC(=O)C2CC(c3cccc(Br)c3)=NO2)cn1 (stereo not given) | 9.0* | -0.2 | -10.3 | 12.8 | 0.6 | -5.5 | -2.8
NC(=O)CC[C@@H]1NC(=O)[C@H](CO)NC(=O)c2cc([N+](=O)[O-])cc(I)c2OCC[C@@H](C(N)=O)NC1=O | 10.3* | 14.3* | 9.5 | 16.9 | 0.6 | 11.7 | 4.7
CSc1ccccc1CNc1nc(NCC2CC2)nc2ccsc12 | -1.7 | 2.9 | 1.9 | -11.2 | 0.5 | · | ·
COc1ccc(CCNC(=O)c2cc3c(=O)n4cccc(C)c4nc3n(CCCN3CCOCC3)c2=N)cc1 | -84.3 | -55.2 | -92.2 | -251.4 | 0.1 | · | ·
Cc1cc(N/N=C/c2c(O)ccc3ccccc23)nc(-c2ccccc2O)n1 | 9.2* | -9.4 | -8.7 | 7.6 | -5.7 | -69.2 | -9.4
CCOC(=O)c1c(C)[nH]c(C)c1C(=O)CSc1nc2ccccc2c(=O)n1-c1ccc(Cl)cc1 | 10.6* | -2.5 | -1.5 | 15.0 | -0.9 | 28.3* | 19.2*
Cc1cccn2c(=O)c3cc(C(=O)N4COCC4(C)C)n(Cc4ccccc4)c3nc12 | -40.1 | -142.9 | -204.2 | -102.5 | -5.3 | · | ·
COc1cc(C(C(=O)NC2CCCCC2)N(C(=O)Cc2c[nH]c3ccccc23)c2ccccc2C)cc(OC)c1OC (stereo not given) | 9.5* | 5.8 | 3.6 | 19.8 | 0.0 | 28.4* | 16.2*
COCO[C@@H]1CC(CO)=C[C@H]2OCO[C@H]21 | -2.4 | -0.5 | 0.8 | -0.5 | · | · | ·
COc1ccc(-c2cc(-c3n[nH]c(=S)n3-c3cc(OC)ccc3OC)[nH]n2)cc1 | 9.5* | 3.8 | 5.3 | 16.0 | -0.3 | 23.1* | 12.7*
